aDG glyco up: alpha-DG glycosylation activation. Pro5-aDG cells, alpha-DG glycosylation AlphaScreen (IIH6); 0% Pro5, 100% B10-LARGE cell signal. activation, % at 10 µM. 360,000 compounds, 0.22% hits. AID 624168;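 active = activation of at least 8% versus controls, or a plate z-score of at least 8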;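 also: Pro5 are CHO cells carrying HIG-tagged alpha-DG that lacks glycosylation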
CR mimetic SO: lowers age-related superoxide in aged yeast cells; S. cerevisiae aged cells, superoxide DHE fluorescence; hits give low values; superoxide response (% of plate mean), % at 10 µM; 330,000 compounds, 0.18% hits;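 active = superoxide response under a set limit, about three screen SD below normal, cut at about 65% in these data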;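 also: yeast aged for seven days with compound at 30 °C before DHE staining; 100% = average MFI of all compound-treated wells on the plate with controls excluded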
Mot1-301 SUMO: inhibitors of SUMOylation pathway: yeast Mot1-301 growth rescue | S. cerevisiae Mot1-301 growth rescue, ATP luminescence, 38.5C; percent above DMSO median, 100 means doubled | growth rescue, % at 18.8 µM | 320,000 compounds, 1% hits | AID 2716;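 active = every valid replicate shows activation above 250% relative to neutral control wells; inactive = the rest, any valid replicate at or below 250%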;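 also: OY570 slx delta 5 strain wells were the positive control but not used for scaling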
MPTP block: blocks calcium-induced mitochondrial swelling. isolated mouse mitochondria, Ca2+ swelling absorbance, 30 min. inhibition, % at 10 µM. 360,000 compounds, 1.4% hits;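 active = inhibition of 50% or more, scaled per plate between neutral and stimulator controls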;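 also: 0% = DMSO wells given calcium and 100% = 1 mM EGTA wells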
Cardio protect: myocardial damage modulation in H9c2 cells | H9c2 cardiomyocytes, H2O2 injury protection, ATPLite, 2 h | protection from H2O2 cell death, % at 20 µM | 360,000 compounds, 0.63% hits | AID 588492;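 active = compounds giving at least 50% protection of heart cells from peroxide-induced death in the single-dose screen, raw or plate-pattern-corrected value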;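 also: 0% = DMSO wells with peroxide and 100% = DMSO wells without peroxide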
FAS-TE inh: blocks the thioesterase domain of human fatty acid synthase | P49327 | recombinant FAS-TE, OMFH fluorogenic substrate, fluorescence endpoint | inhibition, % at 15 µM | 360,000 compounds, 0.67% hits | AID 602261;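 active = compounds whose normalised, plate-corrected inhibition of enzyme fluorescence in the single-dose primary screen is 50% or more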;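 also: 0% = DMSO with enzyme and 100% = substrate without enzyme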
* marks the source's active call; other numbers are inactive results. Sampled rows, rich in hits. Any-hit rate of the full collection: about 3.8%.

C=CCn1c(SCC(=O)c2ccc(O)c(O)c2)nnc1-c1cccc(OC)c1 was read as aDG glyco up 0.0, CR mimetic SO 88.7, Mot1-301 SUMO -14.1, MPTP block 2.0, Cardio protect 54.3* and FAS-TE inh -2.4.
Screening CCn1c(=O)cc(OCC(=O)N2CCN(C(=O)c3ccco3)CC2)c2ccccc21 returned aDG glyco up -0.2, CR mimetic SO 101.6, Mot1-301 SUMO 706.6*, MPTP block 0.1, Cardio protect -2.5 and FAS-TE inh -5.5.
Screening O=C(Nc1ccc(C(=O)O)cc1)Nc1cccc2ccccc12 returned aDG glyco up 0.4, CR mimetic SO 89.0, Mot1-301 SUMO 225.6, MPTP block -1.8, Cardio protect -0.9 and FAS-TE inh -2.0.
C/C(=N\NC(=O)c1c(Br)c(C)nn1C)c1ccc(NC(=O)c2ccoc2C)cc1 was read as aDG glyco up 0.1, CR mimetic SO 94.5, Mot1-301 SUMO 36.0, MPTP block -1.6, Cardio protect 51.5* and FAS-TE inh -4.6.
`CC(O)CNc1nc2c(c(=O)n(C)c(=O)n2C)n1Cc1cccc(C(F)(F)F)c1` (configuration not stated) gave aDG glyco up -0.1, CR mimetic SO 111.4, Mot1-301 SUMO 243.7, MPTP block 0.0, Cardio protect 8.4 and FAS-TE inh -4.5.
`Nc1cc2[nH]c(=O)c3ccccc3c2cc1[N+](=O)[O-]` gave aDG glyco up -0.1, MPTP block 0.1, Cardio protect 81.0* and FAS-TE inh 0.9.
Screening CC(C)c1ccc(CNCCCSc2ncccn2)cc1 returned aDG glyco up 0.2, CR mimetic SO 95.0, Mot1-301 SUMO 1.7, MPTP block -1.8, Cardio protect -6.5 and FAS-TE inh -5.9.
COc1ccc([C@@H]2[C@@H]3C(=O)N(C(C)(C)C)C(=O)[C@@H]3[C@]3(Cc4ccccc4)C(=O)N(c4ccccc4)C(=O)N23)cc1 was read as aDG glyco up 0.0, CR mimetic SO 87.9, Mot1-301 SUMO 23.3, MPTP block 1.1, Cardio protect 4.2 and FAS-TE inh 3.7.
Cn1cc(C(=O)N/N=C/C2=C(N3CCOCC3)C(=C/c3ccc([N+](=O)[O-])cc3)/CC2)ccc1=O was read as aDG glyco up -0.1, CR mimetic SO 101.3, Mot1-301 SUMO 17.7, MPTP block 1.2, Cardio protect 13.4 and FAS-TE inh -8.0.
Screening CCCN(CC(=O)Nc1ccc(F)c(F)c1F)C(=O)CCc1nc2ccccc2c(=O)[nH]1 returned aDG glyco up 0.0, CR mimetic SO 106.2, Mot1-301 SUMO 116.3, MPTP block -2.5, Cardio protect 67.5* and FAS-TE inh -0.5.
Screening Nc1ccccc1-n1cccc1 returned aDG glyco up 0.0, CR mimetic SO 96.2, Mot1-301 SUMO 315.2*, MPTP block 1.4, Cardio protect 4.5 and FAS-TE inh -2.4.
O=C(N/N=C/c1ccc([N+](=O)[O-])o1)c1ccc2c(c1)OCO2 was read as aDG glyco up 10.4*, CR mimetic SO 117.6, Mot1-301 SUMO -17.7, MPTP block 0.7, Cardio protect -0.1 and FAS-TE inh -5.2.
For Cc1ccc(C)c(Cn2cnc3c(cnn3C(C)(C)C)c2=O)c1 the results were aDG glyco up 0.3, CR mimetic SO 104.5, Mot1-301 SUMO -9.5, MPTP block 43.3, Cardio protect -18.7 and FAS-TE inh 13.3.
`O=c1[nH]c(CSc2nc3ccccc3[nH]2)nc2c1cnn2-c1ccccc1` gave aDG glyco up 1.6, CR mimetic SO 97.8, Mot1-301 SUMO -9.3, MPTP block 3.7, Cardio protect -16.7 and FAS-TE inh 4.9.
CC1CCN(Cc2nc3c(c(=O)n(C)c(=O)n3C)n2CCCc2ccccc2)CC1 was read as aDG glyco up -0.1, CR mimetic SO 112.6, Mot1-301 SUMO 286.5, MPTP block -1.7, Cardio protect 56.0* and FAS-TE inh 3.0.
For COc1ccc(C(=O)N/N=C(\c2ccccc2)c2ccccn2)cc1 the results were aDG glyco up 0.8, CR mimetic SO 95.0, Mot1-301 SUMO 3.8, MPTP block 0.7, Cardio protect 60.3* and FAS-TE inh -3.1.
For Cc1cccc(N2CCN(S(=O)(=O)c3cccc4nonc34)CC2)c1C the results were aDG glyco up -0.2, CR mimetic SO 96.2, Mot1-301 SUMO -8.0, MPTP block 3.9, Cardio protect -9.1 and FAS-TE inh 37.2.
For CC(C)(C)c1ccc(-c2n[nH]c(=S)n2Cc2ccccc2)cc1 the results were aDG glyco up 0.3, CR mimetic SO 106.6, Mot1-301 SUMO 87.2, MPTP block 3.1, Cardio protect -12.7 and FAS-TE inh 13.3.
Screening CC(C)(C)OC(=O)NCc1ccc(NC(=O)c2nc[nH]c2C(=O)NCCCCCCNC(=O)c2[nH]cnc2C(=O)Nc2ccc(CNC(=O)OC(C)(C)C)cc2)cc1 returned aDG glyco up -0.3, CR mimetic SO 109.6, Mot1-301 SUMO -12.4, MPTP block -0.6, Cardio protect 50.6* and FAS-TE inh 1.5.
`Cc1ccc(CN(Cc2cc3cccc(C)c3[nH]c2=O)C(=O)N(C)C)cc1` gave aDG glyco up 0.5, CR mimetic SO 105.7, Mot1-301 SUMO 316.7*, MPTP block -0.7, Cardio protect -8.5 and FAS-TE inh -0.9.
For C[C@@H](NC(=O)c1nc[nH]c1C(=O)NCC(=O)OCc1ccccc1)c1ccccc1 the results were aDG glyco up -0.2, CR mimetic SO 96.6, Mot1-301 SUMO 16.5, MPTP block -0.5, Cardio protect 92.4* and FAS-TE inh -121.7.
CC(Oc1ccccc1)C(=O)Nc1cccc([N+](=O)[O-])c1 (configuration not stated) was read as aDG glyco up 0.6, CR mimetic SO 86.8, Mot1-301 SUMO -14.9, MPTP block -1.2, Cardio protect 1.0 and FAS-TE inh 22.8.
COc1ccc(-n2nnnc2C(CCc2ccccc2)N2CCN(C/C=C/c3ccccc3)CC2)cc1 (configuration not stated) was read as aDG glyco up -0.4, MPTP block 2.6, Cardio protect -9.3 and FAS-TE inh 20.9.
Screening O=C(N/N=C/c1ccc(O)cc1O)NC12CC3CC(CC(C3)C1)C2 returned aDG glyco up 0.1, CR mimetic SO 92.6, Mot1-301 SUMO -3.4, MPTP block 1.0, Cardio protect 51.8* and FAS-TE inh -85.7.
Screening O=C(Cn1nc(C(F)(F)F)c2c1CCCCC2)N1CCOCC1 returned aDG glyco up 1.7, CR mimetic SO 110.2, Mot1-301 SUMO -1.2, MPTP block -0.8, Cardio protect 11.8 and FAS-TE inh -4.4.
Screening COc1cc(NC(=O)c2ccc(F)cc2)ccc1NC(=O)c1cc2ccccc2o1 returned aDG glyco up 0.1, CR mimetic SO 103.5, Mot1-301 SUMO -0.5, MPTP block -0.2, Cardio protect -2.6 and FAS-TE inh -5.2.
For Cc1cn([C@H]2C[C@H](O)[C@@H](CNCc3ccc4ncccc4c3)O2)c(=O)[nH]c1=O the results were aDG glyco up 0.3, MPTP block -1.6, Cardio protect 2.6 and FAS-TE inh -9.5.

Compound activity as filed in PubChem.
